Test results published in the supplement of paper PMC6555819.

How the values were obtained:
Assay in all cases: PBM binding z-score (relative to random genomic background probes); higher = stronger binding; sequences stand for … in GC…GCGATTGACAGCGTAGAATGAAGG
[1] = system: FXR:RXRa (NR concentration 270 nM, RXRa partner concentration 90 nM)
Method in brief: (§1)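 Probes were double-stranded and carried 34-nt variable regions with direct-repeat seeds, single-nucleotide variants, half-site ablations and random human genomic background sequences, printed on custom Agilent 4×180K protein-binding microarrays. Arrays were incubated 1 h with ligand-free nuclear receptor dimers in PBS pH 7.4, 2% milk, 0.02% Triton X-100, 1 mM DTT, 0.2 mg/mL BSA and 0.4 mg/ml salmon testes DNA. Antibodies against each partner (one per run) detected binding, and scanned fluorescence was regression-normalized. Binding z-scores use the random background probes as reference.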

[2] = system: LXRa:RXRa (NR concentration 270 nM, RXRa partner concentration 90 nM)
Method in brief: as §1

[3] = system: LXRa homodimer (NR concentration 270 nM)
Method in brief: as §1

[4] = system: LXRb:RXRa (NR concentration 270 nM, RXRa partner concentration 90 nM)
Method in brief: as §1

[5] = system: LXRb homodimer (NR concentration 270 nM)
Method in brief: as §1

[6] = system: PPARa:RXRa (NR concentration 270 nM, RXRa partner concentration 90 nM)
Method in brief: as §1

[7] = system: PPARg:RXRa (NR concentration 180 nM, RXRa partner concentration 90 nM)
Method in brief: as §1

[8] = system: PPARg:RXRa 270nM:90nM, anti-RXR (NR concentration 270 nM, RXRa partner concentration 90 nM)
Method in brief: as §1

[9] = system: PPARg:RXRa 30nM:10nM, anti-RXR (NR concentration 30 nM, RXRa partner concentration 10 nM)
Method in brief: as §1

[10] = system: PPARg:RXRa 90nM:30nM, anti-RXR (NR concentration 90 nM, RXRa partner concentration 30 nM)
Method in brief: as §1

[11] = system: PPARg:RXRa DBDmut IVT, anti-RXR (DBD mutation: RXRa K156A/R161A, NR concentration 270 nM, RXRa partner concentration 90 nM)
Method in brief: as §1

[12] = system: PPARg:RXRa IVT, anti-PPARg (NR concentration 270 nM, RXRa partner concentration 90 nM)
Method in brief: as §1

[13] = system: PPARg DBDmut:RXRa IVT, anti-PPARg (DBD mutation: PPARg1 K132A/R137A, NR concentration 270 nM, RXRa partner concentration 90 nM)
Method in brief: as §1

[14] = system: PPARg DBDmut IVT, anti-PPARg (DBD mutation: PPARg1 K132A/R137A, NR concentration 270 nM)
Method in brief: as §1

[15] = system: PPARg homodimer (NR concentration 180 nM)
Method in brief: as §1

[16] = system: PXR:RXRa (NR concentration 270 nM, RXRa partner concentration 90 nM)
Method in brief: as §1

[17] = system: PXR homodimer (NR concentration 270 nM)
Method in brief: as §1

[18] = system: RARa:RXR (NR concentration 270 nM, RXRa partner concentration 90 nM)
Method in brief: as §1

[19] = system: RARa homodimer (NR concentration 270 nM)
Method in brief: as §1

[20] = system: RARb:RXRa (NR concentration 270 nM, RXRa partner concentration 90 nM)
Method in brief: as §1

Sequence | PBM binding z-score [1] | PBM binding z-score [2] | PBM binding z-score [3] | PBM binding z-score [4] | PBM binding z-score [5] | PBM binding z-score [6] | PBM binding z-score [7] | PBM binding z-score [8] | PBM binding z-score [9] | PBM binding z-score [10] | PBM binding z-score [11] | PBM binding z-score [12] | PBM binding z-score [13] | PBM binding z-score [14] | PBM binding z-score [15] | PBM binding z-score [16] | PBM binding z-score [17] | PBM binding z-score [18] | PBM binding z-score [19] | PBM binding z-score [20]
CCAGACAGGTGAAAGATAACTCAGTCTGGTACGC | -0.034 | 0.0578 | -0.199 | -0.0465 | -0.465 | 0.902 | 1.27 | 1.47 | 0.306 | 1 | 1.22 | 0.571 | -0.176 | -0.498 | 0.844 | -0.0544 | 0.127 | 0.381 | 0.87 | 0.534
TCGAGTAGGTTAAGGGCATTCAGAATGGCGTCGA | 0.969 | 1.02 | -0.302 | 0.27 | -1.02 | 1.75 | 1.68 | 2.85 | 1.35 | 2.37 | 2.73 | 2.37 | -0.645 | -1.04 | 0.261 | 0.999 | 0.373 | 0.821 | -0.417 | 2.03
TAGCCTAGGTCATGGGCCAGTCTACCACGCGAAC | 4.36 | 3.2 | 0.0919 | 2.04 | -0.312 | 4 | 3.34 | 3.49 | 0.699 | 2.48 | 1.64 | 3.21 | 0.44 | 0.137 | 1.7 | 1.48 | -0.884 | 2.52 | -0.257 | 3.74
CGAACTAGGTCATTGACAGGACTGTGAATAGTAA | 4.46 | 2.5 | 0.131 | 1.81 | 0.103 | 4.71 | 7.38 | 6.1 | 4.05 | 5.52 | 7.96 | 8.16 | 2.42 | 3.75 | 1.48 | 1.11 | 0.155 | 1.81 | -0.0382 | 3.43
ATCGAAAGGTCGACGAGGTGAGGATACACCGTTT | 4.5 | 3.36 | 0.0188 | 2.44 | 0.655 | 4.27 | 3.09 | 3.46 | 1.36 | 2.36 | 0.8 | 2.39 | 0.388 | 0.42 | 1.72 | 2.77 | 0.496 | 3.52 | 0.262 | 3.98
GCTGCTAGCTCAACTGATGGTCAGCTAAAGCTCG | -0.673 | -0.959 | -0.842 | -1.01 | -1.05 | -1.23 | -0.747 | -1.13 | -1.24 | -1.15 | -0.64 | -0.817 | -1.66 | -1.33 | -1.88 | -0.933 | -1.77 | -1.22 | -1.08 | -0.407
CCGACTGGGGCAGAAAGGTTACAATACCATCCGG | 0.452 | 0.428 | -0.0734 | 1.17 | -0.707 | 2.02 | 1.77 | 2.68 | 0.821 | 2.01 | 1.65 | 1.7 | -0.655 | -0.38 | 0.958 | 1.14 | -0.0674 | 1.67 | 0.24 | 1.73
TCTTGTAGATCAGCAGGTTAGGAAAGCTGGCCAA | -0.1 | 0.244 | -0.295 | -0.112 | -0.394 | 0.532 | -0.423 | 1.47 | 2.53 | 2.15 | 1.65 | 0.124 | -0.587 | -0.926 | 0.0866 | -0.035 | -0.454 | 0.152 | 0.51 | 0.179
TAGCCTAGCTCATTGGGCCAGTATAGTACGCATC | -0.7 | -0.917 | -0.393 | -0.751 | -0.9 | -0.564 | 0.238 | -0.576 | -0.321 | -0.323 | 0.043 | -0.244 | -0.824 | -1.08 | -1.36 | -0.795 | -0.368 | -0.451 | -1.17 | -0.719
CCGGACAGGTGAAAGGTAACTCAGTCTGGTACGC | 0.736 | 0.472 | -0.206 | 0.874 | -0.858 | 3.17 | 4.79 | 5.2 | 3.2 | 5.45 | 1.68 | 2.68 | -0.561 | -0.876 | 0.751 | 0.988 | 0.241 | 1.91 | -0.413 | 1.46
CCTTACGGGTCACTGACAGGTTATACCATTTGGA | 4.86 | 4.42 | 0.698 | 3.61 | -0.46 | 5.07 | 4.22 | 4.39 | 1.45 | 3.05 | 3.69 | 3.72 | 0.775 | 0.106 | 2.46 | 3.75 | 0.348 | 4.53 | 1.11 | 4.14
CCTAGCAGGGCAATCTGGGTCACTCAAGGCTTGA | 0.679 | 2.4 | -0.398 | 0.85 | -0.611 | 2.99 | 2.72 | 2.62 | 0.319 | 1.75 | 4.48 | 5.72 | -0.465 | -0.641 | 0.648 | 1.65 | -0.451 | 1.89 | -0.799 | 2.06
TCTCGGGGGACACGAAAGGTCAGAGCTCGACATC | 4.5 | 5.39 | 3.18 | 5.47 | 5.76 | 5.03 | 3.63 | 4.96 | 3.73 | 4.14 | 3.01 | 4.33 | 6.64 | 6.38 | 5.71 | 5.07 | 1.76 | 5.57 | 2.64 | 4.48
ATCGAAAGGTCGAGGTGCGTATAGAGAAAGGGAA | 3.98 | 3.27 | -0.147 | 2.47 | 0.277 | 4.37 | 2.48 | 3.13 | 1.09 | 2.17 | -0.194 | 1.03 | 0.819 | 0.0547 | 1.09 | 2.33 | 0.0206 | 3.2 | 0.4 | 3.98
GATACAGGGTCAAGGCTAGAGTACGCGTATTGAT | 6.01 | 4.13 | 0.107 | 3.78 | 0.158 | 5.61 | 5.73 | 5.61 | 2.19 | 4.21 | 3.54 | 3.94 | 1.02 | 0.742 | 1.69 | 3.72 | 0.503 | 4.37 | 0.567 | 4.43
ATATGTCGGTTATCGGGTCATTCAGTTTGCGCAT | 2.49 | 2.52 | 1.64 | 2.54 | 0.586 | 3.3 | 2.53 | 2.94 | 0.785 | 2.19 | 3.75 | 4.28 | 1.98 | 2.05 | 2.12 | 3.32 | 7.06 | 3.02 | 0.924 | 2.11
AGAATGAGGTTACCATAGATCAGGGAAACGCTTG | 1.71 | 6.81 | -0.421 | 3.61 | -0.0924 | 3.14 | 2.41 | 2.09 | 0.706 | 1.29 | 3.38 | 3.18 | 0.359 | 0.63 | 0.136 | 0.897 | 0.179 | 1.54 | 0.172 | 1.79
GCTGCTAGGTGAGGTTGGTCAGCTAACGGGTACG | -0.483 | -0.442 | -0.661 | -0.672 | -0.761 | -0.326 | -0.331 | -0.69 | -1.04 | -0.961 | 2.07 | 0.995 | -0.621 | -0.843 | -0.464 | -0.499 | -0.63 | -0.358 | -0.904 | 0.502
